Calls of active or inactive are those of the source. The rule behind the calls is not given here.

Chain of Pantothenate synthetase (Mycobacterium tuberculosis (strain ATCC 25618 / H37Rv)) (P9WIL5 whole entry, looked up): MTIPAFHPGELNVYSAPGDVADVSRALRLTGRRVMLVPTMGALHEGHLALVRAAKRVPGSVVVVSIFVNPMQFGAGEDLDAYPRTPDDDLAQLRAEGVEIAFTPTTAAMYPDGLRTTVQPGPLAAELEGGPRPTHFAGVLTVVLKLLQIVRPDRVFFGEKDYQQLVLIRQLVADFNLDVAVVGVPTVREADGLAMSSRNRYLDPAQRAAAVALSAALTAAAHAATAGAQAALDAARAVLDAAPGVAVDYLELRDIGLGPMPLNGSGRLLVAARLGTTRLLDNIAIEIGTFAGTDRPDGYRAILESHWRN

This test concerns the target Pantothenate synthetase (Mycobacterium tuberculosis (strain ATCC 25618 / H37Rv)) (UniProt P9WIL5). Briefly: Coupled enzyme confirmation of inhibitors against recombinant Mtb PanC (AID 375).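 Note: 0% = full reaction with vehicle and 100% = no enzyme background.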 As to conditions: coupled enzyme assay; at 10 µM, active compounds read high.
Consider `CCN1CCN(S(=O)(=O)Cc2ccccc2)CC1`, for which the inhibition was 0% (inactive). Next, `N#CC1=C(N)N2C(=C(C#N)C13CCCCC3)SC1CCCCC12O` (centres undefined): 0% (inactive); `CCOc1ccccc1C1CC(c2ccc(Br)cc2)Nc2nc(N)nn21` (centres undefined): 10% (inactive).

`CCCN(CC1CC1)C(=O)Nc1ccccc1C`: the inhibition was 1% (inactive). With `COc1ccc(Nc2nc(OC)nc(N3CCN(c4ccc(OC)cc4)CC3)n2)cc1`, the inhibition is 1% (inactive). The same measure for `Cc1ccc(C)c(-c2nc3cc(N)ccc3o2)c1`: 0% (inactive).

Turning to `COC(=O)c1ccc(CN(c2ccccc2OC)S(=O)(=O)c2cccs2)o1`, the inhibition was 2% (inactive). The same measure for `CC1(C)NC(=O)N(CCOc2cccc(Cl)c2Cl)C1=O`: 0% (inactive). The same measure for `Cc1ccc(-n2c(=O)c(C#N)cc3c(=O)n4ccccc4nc32)cc1`: 0% (inactive); for `Cn1cnc(S(=O)(=O)Nc2ccc(C(F)(F)F)cc2)c1`: 0% (inactive); for `CCOCCCNC(=O)CN1CCN(Cc2ccccc2C)C1=O`: 5% (inactive). As to `Nc1ncnc2nc(SCCN3CCCCC3)[nH]c12`, the inhibition was 4% (inactive). Turning to `Cn1c(=O)c(=O)n(C)c2cc(S(=O)(=O)Nc3ccc4c(c3)OCCO4)ccc21`, the inhibition was 6% (inactive). Next, `N#CCCN(Cc1cccnc1)C(=O)Nc1ccc(Cl)c(Cl)c1`: 1% (inactive); `c1ccc(CCNc2ccc3nncn3n2)cc1`: 2% (inactive). Next, `CC12CCC(C(=O)N3CCCCC3)(CC1=O)C2(C)C` (centres undefined): 0% (inactive); `CC1CCc2nn(CC(=O)N3CCN(C(=O)c4ccco4)CC3)cc2C1` (centres undefined): 10% (inactive). For the compound `Cc1nc(NC2=NCN(CCN3CCOCC3)CN2)nc2c(C)cccc12`, the inhibition was 0% (inactive).

Regarding `CCCC(C)c1nnc(NC(=O)C2CCCO2)s1` (centres undefined), the inhibition is 0% (inactive). For the compound `O=C(CCNC(=O)c1ccc(Br)o1)NC1CCCC1`, the inhibition was 0% (inactive). The same measure for `COc1ccc(Cc2nc(-c3ccc(Br)cc3)no2)cc1`: 7% (inactive); for `Cc1[nH]c2ccc(F)cc2c(=O)c1SC(F)(F)C(F)C(F)(F)F` (centres undefined): 1% (inactive). Next, `COC(=O)c1ccc(NC(=O)Cn2nnc3ccccc32)cc1`: 0% (inactive); `CN(C)c1ccc2c(c1)OC(N)=C(C#N)C2c1cccc(F)c1` (centres undefined): 0% (inactive).

For the origin of these results see PubChem BioAssay.
